Measurements published in PubChem BioAssay.
Measured potencies and affinities stand elsewhere. Inconclusive results are not listed. Active and inactive are the calls of the source. Unless noted, the rule behind the calls is not given here.

What was measured:
[1] = cytotoxicity in PAX8-dependent RMG-1 cells, dose response, cell-based, cherry-pick (AID 687029;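 active = signal drop whose fitted half-maximal concentration is at most twice the top valid dose, in every test run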;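 note: cells exposed to compound for 96 hours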)
[2] = cytotoxicity in IOSE-T80 ovarian epithelial cells, dose response, selectivity assay for PAX8 inhibitor project, cell-based, cherry-pick (AID 687032;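 active = fitted half-maximal concentration for viability loss no higher than twice the top valid dose, in every repeat run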;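 note: cells exposed to compound for 96 h before reading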)
[3] = inhibitors of CMV-promoter luciferase reporter, dose response, counter-screen for Pax8 inhibitor project, cell-based, HEK293, luminescence, dry powder (AID 743020;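 active = signal-lowering compounds whose fitted half-maximal concentration is at or below twice the top tested dose in every run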;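 note: HEK293 cells stably expressing the CMV luciferase reporter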)
[4] = non-specific cell cytotoxicity, dose response, cytotoxicity control for PAX8 inhibitor project, plate reader, dry powder samples (AID 743021)
[5] = IGROV1 ovarian cancer cell cytotoxicity, dose response, PAX8 inhibitor project, plate reader, dry powder samples (AID 743043);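 note: more negative means fewer viable cells or more cytotoxicity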
[6] = IOSE-T80 ovarian epithelial cell cytotoxicity, dose response, cytotoxicity control for PAX8 inhibitor project, plate reader, dry powder samples (AID 743045);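 note: more negative values mean more cell killing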
[7] = A2780 ovarian cancer cell cytotoxicity, dose response, cytotoxicity control, plate reader, dry powder samples (AID 743046)
[8] = cytotoxicity in OVCAR8 ovarian cancer cells, dose response, PAX8 project, cell-based, plate reader, dry powder samples (AID 743197)

Measured: outcome

C[C@@H]1CN([C@@H](C)CO)C(=O)Cc2cc(NC(=O)Cc3cn(C)c4ccccc34)ccc2O[C@H]1CN(C)Cc1ccc(Oc2ccccc2)cc1
not listed: [8]
inactive: all other assays above

C[C@H]1CCCCO[C@H](CN(C)C(=O)C2CCCCC2)[C@@H](C)CN([C@@H](C)CO)C(=O)c2cc(NS(=O)(=O)c3ccc(Cl)cc3)ccc2O1
not listed: [8]
inactive: all other assays above

C[C@@H]1CN([C@H](C)CO)C(=O)c2cc(NC(=O)Nc3ccccc3)ccc2O[C@@H](C)CCCCO[C@H]1CN(C)C(=O)Nc1ccc(C(F)(F)F)cc1
not listed: [8]
inactive: all other assays above

C[C@@H]1CN([C@H](C)CO)S(=O)(=O)c2ccc(C#Cc3cccc(F)c3)cc2O[C@@H]1CN(C)C(=O)NC1CCCCC1
not listed: [7] | [8]
inactive: all other assays above

C[C@H]1CCCCO[C@H](CN(C)Cc2ccc(C(F)(F)F)cc2)[C@@H](C)CN([C@@H](C)CO)C(=O)c2cc(NS(=O)(=O)c3cccs3)ccc2O1
not listed: [8]
inactive: all other assays above

C[C@@H]1CCCCO[C@@H](CN(C)C(=O)Nc2ccc(C(F)(F)F)cc2)[C@H](C)CN([C@H](C)CO)C(=O)c2cc(NS(=O)(=O)c3ccc(F)cc3)ccc2O1
not listed: [8]
inactive: all other assays above

C[C@@H]1CCCCO[C@H](CN(C)CC2CCCCC2)[C@H](C)CN([C@@H](C)CO)C(=O)c2cc(NC(=O)Nc3ccccc3)ccc2O1
not listed: [8]
inactive: all other assays above

C[C@H]1CN([C@@H](C)CO)C(=O)Cc2cc(NC(=O)NC3CCCCC3)ccc2O[C@H]1CN(C)Cc1ccc(-c2ccccc2)cc1
not listed: [8]
inactive: all other assays above

C[C@@H]1CN([C@H](C)CO)C(=O)c2cc(NC(=O)c3ccccc3)ccc2O[C@@H](C)CCCCO[C@@H]1CN(C)Cc1ccc(C(F)(F)F)cc1
not listed: [8]
inactive: all other assays above

C[C@@H]1CN([C@H](C)CO)C(=O)c2cc(NS(=O)(=O)c3ccc(F)cc3)ccc2O[C@@H](C)CCCCO[C@H]1CN(C)S(=O)(=O)c1ccc(Cl)cc1
not listed: [7] | [8]
inactive: all other assays above

C[C@@H]1CN([C@H](C)CO)C(=O)c2cc(NS(=O)(=O)c3ccc(F)cc3)ccc2O[C@@H](C)CCCCO[C@@H]1CN(C)CC1CCCCC1
not listed: [7] | [8]
inactive: all other assays above

C[C@H](NC(=O)C[C@@H]1C[C@@H]2c3cc(NC(=O)Nc4ccc(C(F)(F)F)cc4)ccc3O[C@@H]2[C@@H](CO)O1)c1ccccc1
not listed: [7] | [8]
inactive: all other assays above

C[C@@H]1CCCCO[C@@H](CN(C)C(=O)NC2CCCCC2)[C@H](C)CN([C@H](C)CO)C(=O)c2cc(NS(=O)(=O)c3ccc(Cl)cc3)ccc2O1
not listed: [7] | [8]
inactive: all other assays above

C[C@H]1CN([C@@H](C)CO)S(=O)(=O)c2ccc(C#Cc3ccccc3F)cc2O[C@@H]1CN(C)CC1CCOCC1
not listed: [7] | [8]
inactive: all other assays above

C[C@@H]1CN([C@H](C)CO)C(=O)c2cc(NC(=O)Nc3ccc(F)cc3)ccc2O[C@@H](C)CCCCO[C@H]1CN(C)C(=O)Nc1ccc(C(F)(F)F)cc1
not listed: [8]
inactive: all other assays above

CC(C)NC(=O)N1Cc2cc(C(=O)NCC(F)(F)F)nc(-c3cccc(-c4cc5ccccc5o4)c3)c2[C@H]1CCO
not listed: [7] | [8]
inactive: all other assays above

C[C@@H]1CCCCO[C@H](CN(C)S(=O)(=O)c2ccccc2)[C@H](C)CN([C@@H](C)CO)C(=O)c2cc(NS(=O)(=O)c3ccc(Cl)cc3)ccc2O1
not listed: [7] | [8]
inactive: all other assays above

COc1ccc(S(=O)(=O)Nc2ccc3c(c2)C(=O)N([C@@H](C)CO)C[C@H](C)[C@@H](CN(C)Cc2ccc(C(F)(F)F)cc2)OCCCC[C@@H](C)O3)cc1
not listed: [7] | [8]
inactive: all other assays above

C[C@@H]1CCCCO[C@@H](CN(C)Cc2ccc(Cl)c(Cl)c2)[C@H](C)CN([C@H](C)CO)C(=O)c2cc(NC(=O)c3ccccc3)ccc2O1
not listed: [7] | [8]
inactive: all other assays above

C[C@@H]1CCCCO[C@@H](CN(C)C(=O)NC2CCCCC2)[C@H](C)CN([C@@H](C)CO)C(=O)c2cc(NC(=O)Nc3ccc(C(F)(F)F)cc3)ccc2O1
not listed: [7] | [8]
inactive: all other assays above

C[C@@H]1CCCCO[C@@H](CN(C)Cc2ccc(C(F)(F)F)cc2)[C@H](C)CN([C@H](C)CO)C(=O)c2cc(NC(=O)Nc3ccccc3)ccc2O1
not listed: [7] | [8]
inactive: all other assays above

C[C@H](CO)N1C[C@H](C)[C@H](CN(C)Cc2ccc(C(F)(F)F)cc2)OCCCC[C@H](C)Oc2ccc(NC(=O)Nc3ccccc3)cc2C1=O
not listed: [7] | [8]
inactive: all other assays above

C[C@H]1CCCCO[C@@H](CN(C)Cc2ccc(C(F)(F)F)cc2)[C@@H](C)CN([C@@H](C)CO)C(=O)c2cc(NC(=O)Cc3ccccc3)ccc2O1
not listed: [7] | [8]
inactive: all other assays above

Cc1ccc(S(=O)(=O)Nc2ccc3c(c2)C(=O)N([C@H](C)CO)C[C@H](C)[C@@H](CN(C)S(=O)(=O)c2ccc(Cl)cc2)OCCCC[C@H](C)O3)cc1
not listed: [7] | [8]
inactive: all other assays above

C[C@@H]1CN([C@H](C)CO)S(=O)(=O)c2ccc(-c3ccc(C#N)cc3)cc2O[C@@H]1CN(C)Cc1cccc(F)c1
not listed: [8]
inactive: all other assays above

CC(=O)N1CCOc2ccc(S(=O)(=O)N3CCN(c4cccc(C(F)(F)F)c4)CC3)cc21
not listed: [7] | [8]
inactive: all other assays above

C[C@@H]1CN([C@H](C)CO)C(=O)c2cc(NC(=O)Nc3ccccc3)ccc2O[C@@H](C)CCCCO[C@@H]1CN(C)CC1CCCCC1
not listed: [8]
inactive: all other assays above

O=C(Nc1ccc(C(F)(F)F)cc1)Nc1ccc2c(c1)[C@H]1C[C@@H](CC(=O)N3CCc4ccccc4C3)O[C@@H](CO)[C@H]1O2
not listed: [8]
inactive: all other assays above

C[C@@H]1CCCCO[C@H](CN(C)C(=O)C2CCCCC2)[C@H](C)CN([C@@H](C)CO)C(=O)c2cc(NS(=O)(=O)c3ccc(Cl)cc3)ccc2O1
not listed: [7] | [8]
inactive: all other assays above

O=C(C1CCC1)N1CC(=O)N2[C@H](C1)[C@H](c1ccc(C#Cc3cccc(F)c3)cc1)[C@@H]2CO
not listed: [7] | [8]
inactive: all other assays above

C[C@@H]1CN([C@H](C)CO)C(=O)c2cc(NC(=O)Nc3cccc4ccccc34)ccc2O[C@@H]1CN(C)C(=O)Nc1cccc2ccccc12
not listed: [8]
inactive: all other assays above

Cc1cccc(S(=O)(=O)N2C[C@@H](O)COC[C@@H]3O[C@@H](CC(=O)Nc4ccc(-c5ccccc5)cc4)CC[C@H]32)c1
not listed: [7] | [8]
inactive: all other assays above

C[C@@H]1CCCCO[C@H](CN(C)S(=O)(=O)c2ccc(Cl)cc2)[C@@H](C)CN([C@@H](C)CO)C(=O)c2cc(NS(=O)(=O)c3ccc(F)cc3)ccc2O1
not listed: [7] | [8]
inactive: all other assays above

C[C@H](CO)N1C[C@H](C)[C@H](CN(C)Cc2ccc(C(F)(F)F)cc2)OCCCC[C@H](C)Oc2ccc(NS(=O)(=O)c3ccc(F)cc3)cc2C1=O
not listed: [8]
inactive: all other assays above

C[C@@H](O)C#Cc1ccc2c(c1)O[C@H](CN(C)Cc1ccc(-c3ccccc3)cc1)[C@@H](C)CN([C@@H](C)CO)S2(=O)=O
not listed: [8]
inactive: all other assays above

Cc1noc(C)c1S(=O)(=O)Nc1ccc2c(c1)C(=O)N([C@H](C)CO)C[C@@H](C)[C@H](CN(C)C(=O)Nc1ccc(C(F)(F)F)cc1)OCCCC[C@@H](C)O2
not listed: [8]
inactive: all other assays above

O=C(C[C@@H]1CC[C@@H]2[C@H](COC[C@@H](O)CN2S(=O)(=O)c2cccc(Cl)c2)O1)Nc1ccc(-c2ccccc2)cc1
inactive: all assays above

O=C(Cc1ccccc1)N1CC[C@H]2[C@H](CO)Nc3ccc(C4=CCCCC4)cc3[C@H]21
inactive: all assays above

Cc1ccc(S(=O)(=O)Nc2ccc3c(c2)C(=O)N([C@H](C)CO)C[C@@H](C)[C@H](CN(C)Cc2ccc(Cl)c(Cl)c2)OCCCC[C@H](C)O3)cc1
not listed: [8]
inactive: all other assays above
